Bioassay records as filed in PubChem.
The entries come from a sample that favours hits as a whole.
Mito fusion act: mitochondrial division inhibition or fusion activation. S. cerevisiae fusion-defective mutant growth rescue, CellTiterGlo 48 h. Potency, µM (titrated, usually from 46.1 µM), without a hit: at the top dose growth rescue (activation), usual class: activators. 320,000 tested, 0.23% active. AID 485298; note: potency is the fitted concentration of half-maximal effect; % of control where 0% means no effect; nearly all actives have a fitted effect of over 45% in size
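Growth-rescue viability read-out: after 48 h at the non-permissive 37C in glycerol/ethanol YPEG, yeast mitochondrial fusion mutants are measured by CellTiterGlo luminescence; compounds (23 nl pinned per well) restoring growth score as division inhibitors or fusion activators.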
ASM inhibitor: inhibitors of human secretory acid sphingomyelinase; placental ASM, HMU-PC fluorogenic substrate, 60 min; 340,000 tested, 0.006% active; Potency, µM (titrated, usually from 57.5 µM), without a hit: at the top dose activity change, negative = inhibition, most hits filed as inhibitors; note: potency is the fitted concentration of half-maximal effect
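HMU-PC0 cleavage (9 uM final) by human placental ASM, 60 min at 37 °C following 10 min compound exposure at RT; stopped at pH 10, fluorescence Ex 386/Em 447 nm.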
LDHA block: blocks human lactate dehydrogenase A | purified LDHA, NADH/diaphorase-resazurin fluorescence; active compounds read low | P00338 | AID 1347041 | activity change, % (values are at about 110 or 230 µM) | 480,000 tested, 0.15% active; in the data active = activity change below about -30%; inconclusive = mostly about -25% to -30%;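 note: plate controls were DMSO wells for no effect and wells without enzyme for full effect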
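Resorufin fluorescence (ex540/em590), read at 0 and 20 min after diaphorase/resazurin addition, reports the NADH left after a 5 min room-temperature reaction of 2 nM human LDH5 with 0.06 mM NADH and 0.2 mM pyruvate.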
IDH1 R132H inh: human IDH1 R132H inhibition | IDH1-R132H enzyme, NADPH consumption, diaphorase/resazurin fluorescence | 390,000 tested, 0.093% active | Potency, µM (doses to about 76.6 µM), without a hit: at the top dose activity change, negative = inhibition, most hits filed as inhibitors; note: potency is the fitted concentration of half-maximal effect; % is set by controls: 0 for no effect and ±100 for the full control effect; nearly all actives have a fitted effect of over 65% in size
Target sequence (O75874 whole entry R132H, stated change not applied): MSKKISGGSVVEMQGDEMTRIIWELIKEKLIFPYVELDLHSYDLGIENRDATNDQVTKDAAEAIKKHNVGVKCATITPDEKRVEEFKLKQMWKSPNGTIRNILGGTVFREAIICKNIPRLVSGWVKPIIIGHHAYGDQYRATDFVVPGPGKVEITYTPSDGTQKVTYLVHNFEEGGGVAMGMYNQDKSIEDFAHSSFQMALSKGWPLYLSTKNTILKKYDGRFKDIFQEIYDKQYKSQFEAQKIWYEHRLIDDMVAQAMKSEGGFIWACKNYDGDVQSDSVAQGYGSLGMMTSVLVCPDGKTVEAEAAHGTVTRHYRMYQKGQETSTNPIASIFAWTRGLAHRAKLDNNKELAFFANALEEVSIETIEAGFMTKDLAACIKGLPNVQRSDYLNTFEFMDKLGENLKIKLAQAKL
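IDH1-R132H (0.5 ug/mL) preincubated 30 min with compound, then NADPH (0.016 mM) and alpha-KG (2 mM) added; 80 min at RT, pH 7.5. Remaining NADPH coupled via diaphorase/resazurin to fluorescence (540/590 nm); concentration-response curves normalized to no-enzyme control.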
RGS4 inh: blocks human RGS4-accelerated GTP hydrolysis | P49798 | Transcreener GDP fluorescence polarization, RGS4-accelerated GTP hydrolysis | Potency, µM (top dose mostly 114 µM), for the others: at the top dose activity change, negative = inhibition, most hits filed as inhibitors | 390,000 tested, 0.039% active; note: potency is the fitted concentration of half-maximal effect; % is set by controls: 0 for no effect and ±100 for the full control effect; nearly all actives have a fitted effect of over 75% in size
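MLSMR compounds (23 nl, pin-transferred) preincubated 10 min at room temperature with a 500nM (2x) first reagent, then RGS4 at 900nM (2x) plus Transcreener GDP mix added; fluorescence polarization (620/688 nm) read before and after 90 min at 30 °C.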
ClpP mod: qHTS Assay for Activators of ClpP; ATP-dependent Clp protease proteolytic subunit (Bacillus subtilis (strain 168)), P80244; purified B. subtilis ClpP, FRET peptide cleavage, 20 min; Potency, µM (top dose mostly 57.5 µM), for the others: top-dose activity change, negative = active; 340,000 tested, 1.9% active; active = well fitted falling curve with a large enough effect; inconclusive = small, poorly fitted or top-dose-only effect; inactive = no such curve, though single readings can be large or run the other way; note: potency is the fitted concentration of half-maximal effect; the source files actives as falling curves though it sought activators and does not explain the sign; nearly all actives have a fitted effect of over 65% in size
Target sequence (P80244 whole entry, looked up): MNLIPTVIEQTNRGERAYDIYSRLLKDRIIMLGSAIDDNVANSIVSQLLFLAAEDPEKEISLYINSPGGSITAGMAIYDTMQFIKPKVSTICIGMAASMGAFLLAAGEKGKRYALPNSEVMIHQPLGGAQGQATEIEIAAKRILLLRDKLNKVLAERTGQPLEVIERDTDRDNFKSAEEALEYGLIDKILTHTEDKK
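FRET quenching reversal measured ClpP activation: 10 microg/mL B. subtilis ClpP at pH 8 with the FRET-FV decapeptide, read at 430 nm after 320 nm excitation. The 20-min minus 0-min signal was scaled between DMSO/no-enzyme wells and ADEP (5.8 microM final).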
Active calls of the source: *; i = inactive; ? = inconclusive; / = not tested or not shown; ! = a repeat was not active; [ ] = remark or other dose. Unless noted, calls come from the whole dose curve; as a rule, active = well fitted curve in the direction sought with a large enough effect; inconclusive = small, poorly fitted or top-dose-only effect, or another doubt; inactive = no such curve, though single readings can be large; an effect the other way counts as inactive or inconclusive.

SMILES	Mito fusion act	ASM inhibitor	LDHA block	IDH1 R132H inh	RGS4 inh	ClpP mod
Cc1cccc(OCCN(C)C(C)c2nc3ccccc3c(=O)[nH]2)c1 (stereo not given)	/	/	0.4	/	/	/
COc1cc(SC)ccc1C(=O)OC(C(=O)c1ccccc1)c1ccccc1 (stereo not given)	/	/	-33.3*	/	/	/
COc1cccc(CN2CCC(C(=O)N3CCN(Cc4ccc5c(c4)OCO5)CC3)CC2)c1OC	3.1%	3.8%	-12.6	6.4%	4.1%	17.8µM*
COCCNc1nc(CSc2ccccc2)nc2sc(C)c(C)c12	15.0%	-11.1%	-4.9	5.7%	-8.8%	28.2µM*
CCOC(=O)c1c(NC(=O)c2nn(CC)cc2Br)sc(C)c1C	4.7%	81.7%	-4.9	5.8%	-19.7%	35.0%
CCCCn1c(N)c(N(CCOC)C(=O)c2cc3c(s2)CCC(C)C3)c(=O)[nH]c1=O (stereo not given)	-2.5%	2.1%	6.8	-4.6%	-19.0%	/
Cc1ccc2cccc(SCC(=O)NCc3ccco3)c2n1	-2.2%	3.3%	-3.8	2.0%	-0.5%	14.1µM*
CC(C)N(Cc1nc2ccccc2c(=O)[nH]1)C(=O)c1sc2cc(F)ccc2c1Cl	/	/	-4.5	/	/	/
O=C(NC1CCCC1)C(c1ccncc1)N(C(=O)c1csnn1)c1ccccc1 (stereo not given)	-10.7%	1.8%	-11.2	-2.1%	20.5%	/
O=c1c2ccccc2sc2nc(C3CCCCC3)n(Cc3ccco3)c(=O)c12	3.55µM*	-5.0%	-3.0	-3.1%	-41.2%	0.0%
CCCCC(=O)N1CC(=O)Nc2ccc(F)cc2C1c1ccc(F)cc1 (stereo not given)	-1.0%	1.6%	-5.1	-0.1%	-16.7%	20µM*!
Cc1ccc2cc(-c3noc(C(C)(C)C)n3)c(=O)[nH]c2c1	-1.8%	54.4%	-4.0	6.0%	-14.9%	28.2µM*
COc1cccc(-c2nc(CS(=O)(=O)CC(=O)Nc3cccc(C(F)(F)F)c3)c(C)o2)c1	/	/	-30.0*	/	/	/
Cc1ccc(C(=O)OCC(=O)c2ccccc2)cc1	-2.9%	/	-8.4	5.1%	-17.9%	14.1µM*
CN(CC(=O)Nc1ccccc1Br)C(=O)c1ccccc1-c1nc2ccccc2s1	4.2%	-0.2%	-1.1	-0.8%	-3.6%	28.2µM*
CC1CC(C)CN(C(=O)c2cccc(S(=O)(=O)Nc3cc(C(F)(F)F)ccc3Cl)c2)C1 (stereo not given)	15.8µM*	-2.1%	-1.4	-6.3%	9.8%	/
CC(NS(=O)(=O)c1ccccc1F)C(=O)Nc1ccc(C(C)(C)C)cc1 (stereo not given)	/	/	-0.6	/	/	/
CCC/C=C(/CC)C[N+]1(C)CCCCC1	/	/	0.3	/	/	/
CCCC(=NCc1ccccc1)C1=C(O)C(C(=O)OC)C(C)(C)CC1=O (stereo not given)	1.7%	0.5%	-4.4	3.3%	7.0%	1.0%
COc1ccc(Oc2coc3cc(OC(=O)/C=C/c4ccc(F)cc4)ccc3c2=O)cc1	-0.3%	-0.8%	-2.5	9.2%	-2.9%	0.5%
COc1cccc(CN(C)C(=O)CSc2nc(-c3cccs3)nc3ccccc23)c1OC	/	/	5.6	/	/	/
CCOC(=O)c1sc(=S)n(-c2cc(C)cc(C)c2)c1N	/	/	4.4	/	/	/
Cc1ccc(C)c(Nc2nc3c(S(=O)(=O)c4ccc(Br)cc4)nnn3c3ccsc23)c1	/	/	-2.2	-0.2%	?	28.2µM*
c1ccc(Cn2c(SCc3cn4cccnc4n3)nnc2-c2ccco2)cc1	0.0%	6.1%	1.2	-4.0%	27.6%	15.8µM*
N#Cc1cc2c(nc1N1CCN(C(C(=O)O)c3c[nH]c4cc(Cl)ccc34)CC1)CCCC2 (stereo not given)	/	/	-2.2	/	/	/
SMILES	Mito fusion act	ASM inhibitor	LDHA block	IDH1 R132H inh	RGS4 inh	ClpP mod
O=C(NC1CCCC1)c1cc(-c2ccccc2Cl)nc2ccccc12	/	/	14.9	/	/	/
O=C(c1ccc(F)cc1)N1CCCC(C(=O)N2CCN(c3ccccc3)CC2)C1 (stereo not given)	0.7%	6.0%	-13.7	1.9%	8.5%	28.2µM*
Cc1c(C(=O)N/N=C/c2ccc(N(C)C)cc2)[nH]c2ccc(Cl)cc12	-4.3%	45.5%	-1.9	2.6%	-12.0%	31.6µM*
CN(C)S(=O)(=O)c1ccc(NC(=O)c2cc(-c3cccs3)nc3ccccc23)cc1	-2.9%	79.8%	-3.7	-2.9%	-25.3%	15.8µM*
COc1cc2c(cc1OC)C(c1cc3cc(OC)c(OC)cc3[nH]c1=O)N(C(=O)C1CC1)CC2 (stereo not given)	-4.4%	41.0%	3.7	1.1%	-17.1%	28.2µM*
Nc1ccc(-c2nc3ccc(-c4nc5ccccc5o4)cc3[nH]2)cc1	-3.9%	i	-1.6	-3.4%	-3.8%	32.1%
CC1CCN(c2nc(-c3cccnc3)nc3scc(-c4ccccc4)c23)CC1	1.4%	10.5%	-1.6	12.9%	8.4%	?
Cc1nnc2c(Oc3ccccc3)nc3ccccc3n12	1.0%	1.0%	-6.1	2.0%	-13.1%	-3.0%
CCOc1ccc(Cl)cc1C1=CC(=O)C[C@H](c2ccc(OC)cc2)C1	35.5µM*	-5.2%	0.4	6.8%	-11.5%	-0.1%
CCN(CC)S(=O)(=O)c1cc(C(=O)OCC(=O)Nc2ccc(-c3nc4ccc(C)cc4s3)cc2)ccc1F	-1.0%	21.9%	-9.8	-6.0%	-41.1%	17.8µM*
CCC(C)(C)n1nnnc1C(c1cc2ccc(OC)cc2[nH]c1=O)N1CCCCC1 (stereo not given)	1.1%	44.5%	-12.4	-2.5%	-15.5%	-27.2%
COc1ccccc1CC(=O)Nc1ccc2c(c1)NC(=O)CS2	/	/	7.9	/	/	/
COc1ccc(-c2nc3ccccn3c2NCc2ccc3c(c2)OCO3)cc1	-1.3%	120.5%	0.4	0.9%	-15.7%	?
Cc1cccc(-n2cnc(C(=O)O)c2)n1	14.1µM*	2.6%	8.9	0.1%	-17.0%	/
CCOc1cc(C2Nc3ccccc3C(=O)N2c2ccccc2OC)ccc1O (stereo not given)	1.3%	28.9%	17.3	9.7%	-5.5%	?
Cc1cc(C)n2nc(SCC(=O)N3CCc4ccccc43)nc2n1	35.5µM*	1.8%	-5.6	4.0%	-20.2%	0.5%
O=C(OCC(=O)N(Cc1ccccc1)Cc1ccccc1)c1ccccc1NCCO	?	i	2.1	6.6%	6.9%	/
N#Cc1ccc(NC(=O)c2cc(-c3cccs3)nc3ccccc23)cc1	/	/	9.7	/	/	/
COC(=O)C1Cc2c([nH]c3ccccc23)CN1 (stereo not given)	-1.5%	-0.2%	-4.0	-1.1%	-21.5%	31.6µM*
COc1ccc(/C=N/NC(=O)c2[nH]c3ccc(Cl)cc3c2-c2ccccc2)c(C(=O)O)c1OC	-7.8%	14.1µM*	-6.6	1.6%	-19.6%	0.5%
O=C(Nc1cc(Cl)ccc1Cl)c1ccco1	-2.0%	2.3%	-1.2	8.2%	-1.2%	-2.0%
Cc1cccc(NC(=O)CCCCCN2C(=O)[C@@H]3Cc4ccccc4CN3C2=O)c1	-2.2%	-1.0%	-3.8	3.7%	-31.9%	-1.0%
O=C(NCc1coc(-c2cccs2)n1)c1ccc(Cl)cc1Cl	/	/	-21.9	/	/	/
